hgDAF12 agonist: hgDAF-12 agonism, primary luciferase screen; HEK293 GAL4-hgDAF12 UAS-luciferase reporter, agonist luminescence; normalized to butyrate control; activation, % at 6.8 µM; hit rate 1.8% among 370,000; AID 687014;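 active = activation above a cutoff set at the mean of all screened compounds plus 3 SD, cut at about 10% in these data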;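 also: 0% = DMSO wells and 100% = sodium butyrate wells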
DAX1 inh-1: inhibitors of DAX1 repression of SF-1 activated StAR promoter; inhibition, % at 6.8 µM; HEK293T StAR-luciferase reporter, SF-1/DAX-1 repression relief; AID 652010; hit rate 1.1% among 370,000;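 active = inhibition above the mean over all tested compounds plus 3 SD, cut at about 3.6% in these data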;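 also: 0% = DAX-1 cells with DMSO and 100% = cells lacking DAX-1 with DMSO; higher inhibition means more luminescence from relief of DAX-1 repression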
DAX1 inh-2: inhibitors of human orphan nuclear receptor DAX1 (NR0B1); P51843; HEK293 Gal4-DAX1 luciferase reporter, luminescence; inhibition, % at 6.75 µM; hit rate 0.99% among 340,000; AID 504766;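 active = inhibition above the mean over all tested compounds plus 3 SD, cut at about 4.2% in these data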;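 also: 0% = DAX1-transfected cells with DMSO and 100% = empty-vector control cells with DMSO; inhibition shows as a rise in luminescence from relieved DAX1 repression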
Target sequence (P51843 207-470 limits assumed): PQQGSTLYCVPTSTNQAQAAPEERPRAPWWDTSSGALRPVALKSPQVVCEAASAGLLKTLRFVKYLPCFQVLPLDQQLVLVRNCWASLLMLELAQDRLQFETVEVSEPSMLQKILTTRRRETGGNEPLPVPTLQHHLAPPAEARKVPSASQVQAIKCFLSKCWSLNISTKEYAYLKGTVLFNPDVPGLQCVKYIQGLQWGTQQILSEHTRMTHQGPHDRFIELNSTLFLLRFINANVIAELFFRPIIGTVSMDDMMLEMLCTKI
ssDAF-12 act: S. stercoralis DAF-12 activation, primary screen | activation, % at 6.8 µM | hit rate 1% among 370,000 | AID 652126 | HEK293 ssDAF-12/GRIP1 lit1-tk-luc reporter, luminescence; % of 3 µM dafachronic acid response;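 active = activation above the mean over all tested compounds plus 3 SD, cut at about 0.9% in these data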;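 also: 0% = DMSO-only wells and 100% = 3 µM delta7-dafachronic acid wells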
hcDAF-12 act: activators of H. contortus DAF-12 nuclear receptor; HEK293 hcDAF-12 lit1-tk-luc reporter, luminescence; 0% DMSO, 100% Δ7-dafachronic acid; activation, % at 6.8 µM; hit rate 1.4% among 370,000;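 active = activation above the mean of all tested compounds plus 3 SD, cut at about 5.5% in these data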;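 also: 100% = response to 3 µM Δ7-dafachronic acid high control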
Active calls of the source: *; nt = no result shown. Sampled rows, rich in hits. Any-hit rate of the full collection: about 4.1%.

SMILES | hgDAF12 agonist | DAX1 inh-1 | DAX1 inh-2 | ssDAF-12 act | hcDAF-12 act
COCCNc1nc2cc(-c3ccc(F)cc3)sc2c(=O)n1C | 11.7* | -0.7 | nt | -1.4 | -1.0
CSc1nnc(CCNC(=O)OC(C)(C)C)o1 | 0.4 | -0.2 | 4.5* | -0.9 | -1.2
O=C(/C=C/Nc1ccc(F)cc1F)c1ccc(Br)cc1 | 5.6 | 0.9 | nt | -1.1 | 3.9
COc1ccc(NC(=O)CN2C(=O)N(C)Cc3ccccc32)c(C)c1 | 1.0 | -0.3 | 1.4 | -1.6 | -1.0
CCOc1cc(/C=N/n2cnnc2)ccc1O | 0.2 | -0.1 | 0.0 | -1.1 | 6.5*
O=c1cc(-c2ccccc2F)oc2ccccc12 | 11.1* | 2.1 | 0.2 | -0.7 | 0.8
Cc1ccc(S(=O)(=O)N/N=C/c2c[nH]c3ccccc23)cc1 | 0.8 | -0.7 | -0.6 | 0.9* | 1.4
CCCOC(=O)C1=C(C)NC2=C(C(=O)CCC2)C1c1cccs1 (configuration not stated) | -2.0 | -0.4 | 1.3 | 2.1* | -2.5
C#CCC1c2ccccc2CCN1CC=C (configuration not stated) | -0.7 | 0.1 | nt | -0.3 | 1.2
COC(=O)[C@@H](Cc1c[nH]c2ccccc12)NC(=O)CCC(=O)c1ccc(F)cc1 | -0.2 | -0.2 | 0.1 | -0.4 | 5.6*
CC1(C)CC(=O)C2=C(C1)N(c1ccc(F)cc1)C(=O)CC2c1cccnc1 (configuration not stated) | 0.4 | -0.1 | 0.7 | -1.7 | -1.5
COc1ccc(-c2ccc3c(n2)CCCN3Cc2ccccc2C(F)(F)F)cc1 | 8.1 | 4.2* | nt | -0.5 | 1.5
O=C(NC1CCCCCCC1)C1CCCN(S(=O)(=O)c2cnc[nH]2)C1 (configuration not stated) | -0.5 | -0.3 | -0.2 | -1.2 | 0.0
COc1ccc(NC(=S)N/C(=N/S(=O)(=O)c2ccc(C)cc2)c2ccccc2)cc1 | 5.4 | 2.5 | 0.5 | -0.4 | 0.5
COC(=O)CSc1nc2cc3c(cc2cc1C#N)OCO3 | 11.9* | 3.7* | 4.7* | 0.4 | 2.9
CCSc1nnc(NC(=O)c2ccc3c(c2)OCO3)s1 | 6.5 | 1.7 | 1.8 | 0.3 | 1.5
C/C(=C\c1ccc(Cl)cc1)C(=O)c1c(C)cc(C)[nH]c1=O | 3.8 | -0.2 | 4.5* | -1.1 | -0.8
Cc1ccc2nc(/C(C#N)=C/c3ccc(O)c(O)c3)[nH]c2c1 | 0.9 | 0.4 | 2.1 | -0.9 | -1.6
CCOc1ccc2nc(SCC(=O)c3cccs3)sc2c1 | 12.0* | 2.3 | 2.8 | 0.9 | 3.6
CC(NC(=O)C(=O)N/N=C\c1cccc([N+](=O)[O-])c1)c1ccccc1 (configuration not stated) | 0.0 | -0.4 | 5.0* | -1.4 | 0.4
O=C1c2ccccc2C(=O)c2cc(NC(=O)C3CC3)ccc21 | 7.1 | 1.9 | 2.5 | -1.1 | 4.9
Cc1cc(=O)oc(C)c1C(=O)Nc1cccnc1Cl | 0.9 | -0.1 | 1.1 | -1.0 | 3.0
COc1ccc(C(=O)/C=C/c2ccc(OC3CSC3)cc2)cc1OC | -0.4 | -0.7 | -1.3 | -1.5 | -1.5
COCCN1Cc2cccc(C(=O)Nc3ccc(S(=O)(=O)N4CCCCCC4)cc3)c2C1=O | 0.4 | 0.2 | -0.3 | 1.5* | -2.1
C/C(=N\NC(=O)c1ccc(Cn2cc(Br)cn2)o1)c1ccc(NC(=O)c2ccoc2C)cc1 | 9.5 | 4.4* | 0.4 | -0.1 | 1.8
SMILES | hgDAF12 agonist | DAX1 inh-1 | DAX1 inh-2 | ssDAF-12 act | hcDAF-12 act
COc1ccc(Cc2nc3ccc(C(=O)NCc4cc(C)no4)cc3o2)cc1 | 7.7 | 3.7* | 0.7 | -0.8 | 1.6
Cc1c(OCC(=O)N[C@H](C(=O)O)c2ccccc2)ccc2c3c(c(=O)oc12)CCCC3 | -1.2 | 0.1 | 4.3* | -1.3 | 0.2
Cc1ccc(S(C)(=O)=NC(=O)NC(=O)c2c(Cl)cccc2Cl)cc1 (configuration not stated) | 0.9 | 0.3 | 4.9* | -1.4 | -0.6
Cc1ccccc1NC(=O)NCCc1nc2ccccc2[nH]1 | -1.1 | -0.5 | 0.4 | -0.7 | 0.8
CCOc1ccc(/C=N/NC(=O)CC(=O)NCc2ccccc2)cc1 | -1.2 | -0.1 | -0.4 | -0.6 | -1.6
O=C(NC1CCCC1)C1CCCN(S(=O)(=O)c2cccc3cccnc23)C1 (configuration not stated) | 1.2 | 0.4 | -2.1 | -1.4 | -0.1
COc1ccc(NC(=O)O/N=C/c2c(C)nn(C(C)(C)C)c2C)cc1 | -0.8 | 1.2 | 6.3* | -0.9 | -0.9
C/C(=N\OC(=O)c1ccc(Br)cc1)c1ccccn1 | 0.4 | 0.5 | 0.9 | 0.9* | 1.5

Screens from PubChem BioAssay.
